Screens from PubChem BioAssay.
Hits are enriched below; roughly 3.6% of the tested compounds scored in any of these assays.
ClpP mod – qHTS Assay for Activators of ClpP; Potency, µM (highest dose often 57.5 µM); AID 651965, 2013; hit rate 1.9% among 340,000; ATP-dependent Clp protease proteolytic subunit (Bacillus subtilis (strain 168)), P80244; purified B. subtilis ClpP, FRET peptide cleavage, 20 min; active means well fitted falling curve with a large enough effect; inconclusive means small, poorly fitted or top-dose-only effect; inactive means no such curve, though single readings can be large or run the other way; further: the source files actives as falling curves though it sought activators and does not explain the sign; nearly all actives have a fitted effect of over 65% in size
Target sequence (P80244 whole entry, looked up): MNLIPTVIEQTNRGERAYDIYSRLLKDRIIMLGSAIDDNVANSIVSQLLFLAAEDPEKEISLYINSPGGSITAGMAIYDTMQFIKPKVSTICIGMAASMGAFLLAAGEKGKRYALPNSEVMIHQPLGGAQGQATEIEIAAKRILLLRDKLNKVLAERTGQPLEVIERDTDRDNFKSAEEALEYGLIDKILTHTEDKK
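ClpP 10 microg/mL final, pH 8 Tris/KCl buffer with BSA, glycerol, Tween-20; compound pinned in; FRET-FV substrate; RT 20 min; Ex320/Em430; ΔFRET vs ADEP 5.8 microM, DMSO, no enzyme.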
Mm-Cpn inhibitor – M. maripaludis TRiC chaperonin inhibition | purified Mm-Cpn ATPase, ADP Transcreener TR-FRET | Potency, µM (top dose mostly 76.9 µM), usual class: inhibitors | hit rate 0.031% among 330,000 | AID 504842; further: nearly all actives have a fitted effect of over 80% in size
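Inhibition of chaperonin ATP hydrolysis is measured as reduced ADP production, detected by competitive TR-FRET in which signal falls with ADP. Final enzyme 25 nM and ATP 10 uM, reacted 30 min at 37°C.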
TDP43 rescue – TDP-43 toxicity inhibition in yeast. TDP-43 expressing yeast growth rescue, BacTiter-Glo, 24 h. Potency, µM (doses to about 46.1 µM), actives largely listed as activators. hit rate 1.8% among 410,000; further: nearly all actives have a fitted effect of over 50% in size
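Yeast expressing TDP-43 (pregrown in raffinose, seeded at OD600=0.02 in galactose medium) exposed to compounds 24 hr at 30 deg C. Growth read by BacTiter-Glo luminescence; rescue of toxicity appears as increased signal.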
Abeta yeast res – A-beta toxicity reversal in yeast | yeast expressing A-beta42, growth rescue, OD600, 48 h; response scale: 0% DMSO, 100% iron-clioquinol control | Potency, µM (top dose mostly 46.1 µM), actives largely listed as activators | hit rate 0.063% among 410,000; further: nearly all actives have a fitted effect of over 55% in size
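Yeast A-beta toxicity model in growth medium with pinned compounds, 48 h at 30 C; growth read as absorbance at 600 nm. Normalized to FeCl3/clioquinol equimolar mix (positive) and DMSO (negative).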
FUS suppressor – FUS proteinopathy suppression in yeast | AID 1347120 | Potency, µM (titrated, usually from 76.6 µM), actives largely listed as activators | S. cerevisiae FUS-expressing, growth rescue, OD600, 24 h | hit rate 0.24% among 390,000; further: nearly all actives have a fitted effect of over 55% in size
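Toxicity suppression screen in FUS-yeast. Cells induced with 2% galactose, starting OD 0.005, treated 24hr at 30C with compounds at multiple final concentrations; growth by OD600.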
aSyn yeast inh – inhibitors of alpha-synuclein toxicity in yeast; AID 652106; Potency, µM (highest dose often 46.1 µM), hits mostly activators; hit rate 0.14% among 370,000; Yeast expressing alpha-synuclein, growth rescue, BacTiter-Glo, 24 h; further: nearly all actives have a fitted effect of over 65% in size
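Rescue of yeast growth: cells expressing toxic alpha-synuclein, induced in galactose at OD600 0.02, incubated with compound 24 h at 30 C. ATP luminescence quantified growth; inhibitors of toxicity appear as activators.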
Hits are given with their value; i = inactive; ? = inconclusive; nt = no result shown; [ ] = another dose, or the depositor's remark. Unless noted, the call rests on the fitted dose curve; in most records, active means well fitted curve in the direction sought with a large enough effect; inconclusive means small, poorly fitted or top-dose-only effect, or another doubt; inactive means no such curve, though single readings can be large; an effect the other way counts as inactive or inconclusive.

SMILES | ClpP mod | Mm-Cpn inhibitor | TDP43 rescue | Abeta yeast res | FUS suppressor | aSyn yeast inh
Cc1c(Cl)cccc1NS(=O)(=O)c1ccccc1 | i | nt | i | i | nt | i
O=c1c2c(nc3c(-c4ccccc4)c[nH]n13)CCCC2 | ? | i | i | i | i | i
CCOc1ccc2c(c1)c1nnc(SCC(=O)NC3CC3)nc1n2C | nt | i | i | i | i | i
CCCCCN(C(=O)CCC(=O)OC(C)C(=O)NCc1ccccc1)c1c(N)n(CCCC)c(=O)[nH]c1=O (stereo not given) | nt | i | i | i | i | i
CCc1ccc(S(=O)(=O)NCc2cccn2Cc2cccc(C)c2)cc1 | i | nt | i | i | i | nt
COc1ccc(C2=CC(c3ccccc3F)n3ncc(C(=O)Nc4ccc(C)cc4)c3N2)cc1 (stereo not given) | i | nt | i | i | i | nt
CCCN(CCC)CCNC(=O)C1CCCN(S(=O)(=O)c2cccc3nsnc23)C1 (stereo not given) | i | nt | i | i | i | nt
COc1ccc(CN(Cc2ccccc2)C(=O)C2CC2)cc1COc1ccc(NC(C)=O)cc1 | i | nt | nt | nt | nt | ?
CCc1n[nH]c2c1/C(=N\O)CC(c1ccccc1)C2 (stereo not given) | i | i | i | i | i | i
Cc1[nH]n(-c2ccccc2)c(=O)c1/C=N/NC(=O)c1ccccc1F | i | i | ? | 10µM | i | i
CCOC(=O)N1CCN(C(=O)C[C@@H]2C[C@@]3(C(=O)OCC)CCC=C3N(Cc3ccc(Cl)cc3Cl)C2=O)CC1 | i | nt | 22.4µM | i | ? | i
O=C(COc1coc(CN2CCc3ccccc3C2)cc1=O)N1CCOCC1 | 28µM | i | i | i | nt | i
Fc1ccc2[nH]c3c(N4CCc5ccccc5C4)ncnc3c2c1 | nt | i | i | i | i | i
O=C(Nc1nc(-c2ccc(F)c(F)c2)cs1)C1=COCCO1 | i | i | 4µM | i | i | i
CCOc1ccc(N(CC(=O)Nc2ccc(OC)cc2)S(=O)(=O)c2ccc(Cl)cc2)cc1 | i | nt | i | i | i | i
Clc1ncnc2c1oc1ccccc12 | i | i | i | i | i | i
COc1ccc(/C(N)=N/OC(=O)Cc2ccccc2OC)cc1 | i | i | 20µM | i | i | i
Cc1ccccc1CNC(=O)c1ccccc1N | 10µM | i | i | i | i | i
Cc1csc(NC(=O)c2ccccc2O)n1 | 28µM | i | i | i | i | i
CCOc1ccc2oc(-c3ccccc3)c(C(=O)N3CCN(C)CC3)c2c1 | 11µM | i | i | i | i | i
Cc1cc2c(c(=O)n1CCc1ccccc1)C(C(C)C)C(C#N)=C(N)O2 (stereo not given) | i | i | i | i | i | i
COC(=O)[C@@]1(Cc2ccc(F)cc2)[C@H]2c3cc(C(=O)N4CCCC4)n(CCc4c[nH]c5ccccc45)c3C[C@H]2CN1C(=O)c1ccccc1 | i | nt | i | i | ? | i
COc1cccc(-n2ccnc2SCC(=O)Nc2cccc3ccccc23)c1 | i | nt | 15.8µM | i | ? | nt
COc1ccccc1Nc1ncnc2scc(-c3ccc(F)cc3)c12 | 28µM | nt | i | i | i | nt
C/C(C=NNC(=O)CSc1nc2ccccc2n1Cc1ccccc1Cl)=C\c1ccccc1 | nt | nt | nt | nt | i | nt
SMILES | ClpP mod | Mm-Cpn inhibitor | TDP43 rescue | Abeta yeast res | FUS suppressor | aSyn yeast inh
CC(C)(C)c1nnc(NC(=O)c2cc(-c3ccccc3)nc3ccccc23)s1 | i | i | i | i | i | i
COc1ccc(OC)c(CNC(=O)C2CCCCN2S(=O)(=O)c2ccc(F)cc2)c1 (stereo not given) | i | nt | i | i | i | nt
COc1ccc(N2CCN(C(=O)Cn3cnc4sc(C)c(S(=O)(=O)N5CCC(C)CC5)c4c3=O)CC2)cc1 | i | nt | i | i | i | nt
CC1(C)CC(=O)C=C(Nc2ccc(OCC(F)(F)C(F)F)cc2)C1 | 18µM | i | i | i | i | i
CCNC(=O)c1cnc2sc(N3CCC(C)CC3)nn2c1=O | i | nt | i | i | i | nt
CCNC(=O)Cn1c(-c2cccs2)cc2ccccc21 | 28µM | nt | i | i | i | nt
COC(=O)c1ccc2ccn(CC(=O)NC3CCCCC3)c2c1 | 8.9µM | i | i | i | i | i
COc1ccccc1CNC(=O)c1c(O)nc2c(C)cccn2c1=O | i | nt | i | i | i | nt
CC1(Cc2cccc(C(F)(F)F)c2)C(=O)Nc2c(Cl)cccc21 (stereo not given) | i | nt | i | i | i | 22µM
O=C(CC1C(=O)OCCN1Cc1ccccc1)Nc1ccc(F)cc1 (stereo not given) | i | nt | 13µM | i | i | nt
COc1ccc2c(-c3ccc(SC)cc3)c(-c3ccc(S(C)(=O)=O)cc3)sc2c1 | i | i | i | i | i | i
CC(C)(C)C1CCc2nc(NC(=O)Cc3ccccc3)sc2C1 (stereo not given) | i | nt | 32µM | i | i | nt
CN(C)c1nc(-c2ccccc2)c2cnn(Cc3ccccc3)c2n1 | 28.2µM | i | i | i | i | i
Cc1ccc(C)c(N2CCN(C(=O)C3CCN(C(=O)c4cc5sccc5n4C)CC3)CC2)c1 | i | nt | 13µM | i | ? | nt
CCc1cc2c(cc3c(=O)n(CC(=O)NCCc4ccc(OC)cc4OC)nc(CC)n32)s1 | i | nt | i | i | i | nt
CNc1cncc(-c2cccc(OC)c2F)n1 | i | nt | 28µM | i | i | i
CCN(CCC#N)c1ccc(/C=C/c2ccnc3ccccc23)cc1 | i | nt | nt | nt | nt | i
COc1ccc2c(c1)CCC/C2=N/OC(=O)c1ccccc1OC | i | i | 16µM | i | i | i
O=c1oc2cc(Br)ccc2n1CSC1=NCCS1 | i | i | 13µM | i | i | i
